# Experimental data published in PubChem BioAssay.
# Unmarked numbers belong to inactive results. For some of these results: Entries with a potency or affinity are not part of this list. Calls of active or inactive are those of the source. Unless noted, the rule behind the calls is not given here.
# Columns and labels:
# [1] = antimalarial activity against Dd2 strain (AID 2302;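 active = growth inhibition above 50% at the single 2 µM test dose, taken to imply half-maximal potency below 2 µM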;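 note: 0% = DMSO untreated growth and 100% = chloroquine plus artemisinin killed control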); conditions: P. falciparum Dd2 in RBCs, LDH growth readout, 72 h; at 2 µM; active compounds read high
# [2] = human hepatoma cell viability loss – ATP luminescence, cytotoxicity control for P. falciparum antimalarial project, primary screen (AID 2303;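 active = inhibition above 50%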;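 note: 0% = DMSO wells and 100% = digitonin-killed cells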); conditions: HepG2 viability, 24-48 h, at 10 µM, active compounds read high
# [3] = biological target: L-lactate dehydrogenase (Plasmodium falciparum (isolate CDC / Honduras)) (UniProt Q27743); assay: PfLDH activity inhibition – cell lysate, 3D7 strain, counter-screen for P. falciparum growth inhibition project (AID 2304);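 note: 0% = vehicle and 100% = reference inhibitor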; conditions: P. falciparum 3D7 crude extract, LDH APAD/NBT absorbance; at 2 µM; active compounds read high
# Chain of L-lactate dehydrogenase (Plasmodium falciparum (isolate CDC / Honduras)) (Q27743 whole entry, looked up): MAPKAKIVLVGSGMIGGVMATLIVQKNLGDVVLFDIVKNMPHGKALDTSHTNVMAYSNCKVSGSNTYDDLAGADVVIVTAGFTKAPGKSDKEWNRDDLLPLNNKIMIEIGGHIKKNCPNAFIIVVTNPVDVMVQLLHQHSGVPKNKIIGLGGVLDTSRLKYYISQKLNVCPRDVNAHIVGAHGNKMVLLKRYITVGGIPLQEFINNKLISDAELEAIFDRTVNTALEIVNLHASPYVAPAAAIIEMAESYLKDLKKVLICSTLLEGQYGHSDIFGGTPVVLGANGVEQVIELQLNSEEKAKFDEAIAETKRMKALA
# [4] = inhibition of 3D7 malaria parasite growth – strain 3D7 (AID 2306);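 note: 0% = DMSO wells and 100% = chloroquine plus artemisinin control wells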; conditions: P. falciparum 3D7 erythrocytic growth, LDH absorbance, 72 h; at 2 µM; active compounds read high
# [5] = biological target: Calcium-dependent protein kinase 1 (Plasmodium falciparum (isolate 3D7)) (UniProt P62344); assay: PfCDPK1 kinase inhibitors, biochemical, TCAMS library (AID 1159585; cut-off not given, nearly all actives have IC50 up to about 0.98 µM;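 note: inhibitors leave more ATP so luminescence rises with inhibition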); conditions: recombinant PfCDPK1, Kinase-Glo ATP depletion luminescence
# Chain of Calcium-dependent protein kinase 1 (Plasmodium falciparum (isolate 3D7)) (P62344 whole entry, looked up): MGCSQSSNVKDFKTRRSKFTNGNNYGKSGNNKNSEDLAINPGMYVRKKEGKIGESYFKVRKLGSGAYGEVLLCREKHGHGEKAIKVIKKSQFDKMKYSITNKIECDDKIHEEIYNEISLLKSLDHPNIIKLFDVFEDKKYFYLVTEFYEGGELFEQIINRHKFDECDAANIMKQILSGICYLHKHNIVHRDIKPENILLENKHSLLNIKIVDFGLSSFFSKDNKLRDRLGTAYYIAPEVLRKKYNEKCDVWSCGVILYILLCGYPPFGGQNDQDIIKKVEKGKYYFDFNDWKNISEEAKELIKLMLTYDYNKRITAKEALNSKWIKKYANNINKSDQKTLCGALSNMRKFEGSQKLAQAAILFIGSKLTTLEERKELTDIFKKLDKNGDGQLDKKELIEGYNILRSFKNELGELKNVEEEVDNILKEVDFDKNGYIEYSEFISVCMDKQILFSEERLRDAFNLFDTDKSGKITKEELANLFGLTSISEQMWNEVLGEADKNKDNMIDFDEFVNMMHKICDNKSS
# [6] = biological target: Plasmodium falciparum protein kinase 6 (PK6, PF3D7_1337100) (UniProt Q8IDW1); assay: PfPK6 kinase inhibitors, biochemical, TCAMS library (AID 1159586); conditions: recombinant PfPK6, Kinase-Glo ATP depletion luminescence
# Chain of Plasmodium falciparum protein kinase 6 (PK6, PF3D7_1337100) (Q8IDW1 1-305): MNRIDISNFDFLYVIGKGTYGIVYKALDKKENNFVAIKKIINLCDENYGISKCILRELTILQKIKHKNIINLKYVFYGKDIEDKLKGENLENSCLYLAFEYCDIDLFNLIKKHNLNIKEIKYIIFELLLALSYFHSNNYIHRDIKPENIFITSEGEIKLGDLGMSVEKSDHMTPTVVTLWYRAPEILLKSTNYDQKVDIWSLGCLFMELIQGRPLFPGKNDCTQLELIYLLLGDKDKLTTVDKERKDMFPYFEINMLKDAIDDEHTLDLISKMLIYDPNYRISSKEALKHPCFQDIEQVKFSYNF
# [7] = biological target: Protein kinase 7 (PK7), Plasmodium falciparum 3D7 (PF3D7_0213400) (UniProt Q7YTF7); assay: inhibition of Plasmodium PK7 catalytic activity – biochemical, TCAMS antimalarial set, Kinase-Glo luminescence (AID 1159587); conditions: recombinant PfPK7, Kinase-Glo ATP depletion luminescence
# Chain of Protein kinase 7 (PK7), Plasmodium falciparum 3D7 (PF3D7_0213400) (Q7YTF7 1-343): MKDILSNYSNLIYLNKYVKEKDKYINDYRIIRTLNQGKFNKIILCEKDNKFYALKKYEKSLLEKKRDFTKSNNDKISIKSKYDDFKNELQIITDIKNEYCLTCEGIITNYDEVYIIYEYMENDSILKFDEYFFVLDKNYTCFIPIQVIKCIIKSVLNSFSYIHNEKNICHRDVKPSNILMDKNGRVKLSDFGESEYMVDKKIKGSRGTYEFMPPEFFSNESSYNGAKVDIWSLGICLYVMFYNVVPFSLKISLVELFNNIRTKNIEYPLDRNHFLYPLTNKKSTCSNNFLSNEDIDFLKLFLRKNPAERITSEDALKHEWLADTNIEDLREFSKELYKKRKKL
# [8] = biological target: Calcium-dependent protein kinase 4 (Plasmodium falciparum (isolate 3D7)) (UniProt Q8IBS5); assay: PfCDPK4 kinase inhibitors, biochemical, TCAMS library (AID 1159588; cut-off not given, nearly all actives have IC50 up to about 0.91 µM); conditions: recombinant PfCDPK4, Kinase-Glo ATP depletion luminescence
# Chain of Calcium-dependent protein kinase 4 (Plasmodium falciparum (isolate 3D7)) (Q8IBS5 whole entry, looked up): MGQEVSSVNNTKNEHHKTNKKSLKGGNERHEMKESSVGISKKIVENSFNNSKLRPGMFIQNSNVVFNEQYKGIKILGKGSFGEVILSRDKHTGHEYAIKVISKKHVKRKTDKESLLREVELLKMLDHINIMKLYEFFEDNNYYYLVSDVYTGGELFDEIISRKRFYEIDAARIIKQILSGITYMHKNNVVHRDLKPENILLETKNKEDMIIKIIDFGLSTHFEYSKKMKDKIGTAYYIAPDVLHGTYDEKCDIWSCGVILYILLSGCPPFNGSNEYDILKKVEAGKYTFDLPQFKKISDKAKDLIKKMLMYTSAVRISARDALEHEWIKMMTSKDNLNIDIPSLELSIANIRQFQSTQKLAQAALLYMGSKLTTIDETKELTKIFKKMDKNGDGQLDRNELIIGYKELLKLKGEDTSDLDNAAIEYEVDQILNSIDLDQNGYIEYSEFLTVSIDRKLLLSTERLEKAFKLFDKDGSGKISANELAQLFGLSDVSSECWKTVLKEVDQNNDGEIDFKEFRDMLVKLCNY
SMILES,growth inhibition [1],inhibition [2],inhibition [3],growth inhibition [4],outcome [5],outcome [6],outcome [7],outcome [8]
COc1ccc(NC(C)C(=O)Nc2ccc(Br)cc2)cc1S(=O)(=O)N1CCCCC1 (stereo not given),97% (active),2%,-2%,99% (active),inactive,inactive,inactive,inactive
Cn1cc(C2CCN(CCCCNC(=O)c3ccc(C(=O)Nc4ccc(C#N)cc4)cc3)CC2)c2ccccc21,58% (active),16%,-4%,100% (active),inactive,inactive,inactive,inactive
C[C@@H](NC(=O)NC(CCN1CCC2(CC1)CN(S(C)(=O)=O)c1ccccc12)c1ccc(Cl)c(Cl)c1)c1ccccc1 (stereo not given in full),88% (active),15%,3%,92% (active),inactive,inactive,inactive,inactive
Cc1cc(=O)c2cc(Oc3ccc(OC(F)(F)F)cc3)ccc2[nH]1,71% (active),20%,-2%,86% (active),inactive,inactive,inactive,inactive
CCc1cc(OC)ccc1C1CCN(CCCCNC(=O)c2ccc(NC(=O)c3ccc(Cl)cc3)cc2)CC1,61% (active),23%,6%,95% (active),inactive,inactive,inactive,inactive
Clc1nc2ccccn2c1C=Cc1ccc2ccccc2n1,75% (active),-31%,-6%,86% (active),inactive,inactive,inactive,inactive
O=C1OC(c2cc3ccccc3n2S(=O)(=O)c2ccccc2)(c2cc3ccccc3n2S(=O)(=O)c2ccccc2)c2ccccc21,78% (active),1%,-1%,95% (active),inactive,inactive,inactive,inactive
CSc1nnc2n(Cc3ccccc3)c(=O)c3c(n12)-c1ccccc1CC31CCCCC1,-6%,0%,1%,93% (active),inactive,inactive,inactive,inactive
Cc1nc(N)nc(N)c1OCCCCOc1ccccc1,4%,62% (active),-1%,94% (active),inactive,inactive,inactive,inactive
CC(C)[C@@H]1c2ccc(O)cc2C[C@H]2C(=O)N(C3CCCCC3)C(=O)N21,88% (active),2%,0%,95% (active),inactive,inactive,inactive,inactive
COc1nc2c(CCN3CC[C@H](NCc4ccc5c(c4)NC(=O)CO5)[C@H](O)C3)c(Cl)cnc2cc1F,22%,21%,-3%,90% (active),inactive,inactive,inactive,inactive
Cc1c(-c2cccc(Br)c2)[nH]c2nc(N)nc(N)c12,61% (active),8%,-4%,100% (active),inactive,inactive,inactive,inactive
CCC(C)CC(=O)Nc1ccc(OC)c(S(=O)(=O)N[C@@H]2CCN(C#N)C2)c1 (stereo not given in full),77% (active),16%,0%,94% (active),inactive,inactive,inactive,inactive
O=C(Nc1ccc(N2CCCCC2)c(Cl)c1)c1ncn[nH]1,93% (active),-4%,-6%,93% (active),inactive,inactive,inactive,inactive
CCCC(C)Nc1nc(C)cc(N[C@@H](Cc2ccccc2)C(=O)NCc2cccc(F)c2)n1 (stereo not given in full),75% (active),9%,-2%,100% (active),inactive,inactive,inactive,inactive
O=C(c1ccc(Cl)cc1)C1CCCN(C2CCN(CCc3ccccc3)CC2)C1 (stereo not given),51% (active),37%,1%,96% (active),inactive,inactive,inactive,inactive
O=C(NC1CCN(c2ccnc3ccccc23)C1)c1ccc(OC(F)(F)F)cc1 (stereo not given),68% (active),35%,-4%,89% (active),inactive,inactive,inactive,inactive
COc1ccc2nc(C)cc(NCc3cccc4ccccc34)c2c1,72% (active),28%,-7%,102% (active),inactive,inactive,inactive,inactive
CC(C)(C)c1ccc(CN2CCC(CNC(=O)c3cc(-c4ccccc4F)cs3)C2)cc1 (stereo not given),98% (active),46%,4%,100% (active),inactive,inactive,inactive,inactive
c1ccc(COc2ccnc(NCCCOc3cccc(CN4CCCCC4)c3)c2)cc1,51% (active),22%,-2%,101% (active),inactive,inactive,inactive,inactive
